Experimental data taken from PubChem BioAssay AID1159580 (chemical genetic matrix, 2015).
Several values for one entry are separate records, joined by “and”; a condition that tells them apart may be missing. Equal entries are not always repeated. Hit rate of the full screen: of about 5,500 compounds, about 2,000 (36%) were called active. Roughly 18% stayed inconclusive and do not appear here. No stated cut-off is given here; in the data, active means normalized growth mostly below about 0.91 (no sharp cut-off); inconclusive means no clear call, values can overlap the other calls; inactive means mostly above about 0.92. The list shows a part of the results.

Experiment: chemical genetic growth profiling, strain panel (AID 1159580);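 further: tested at 20 µM; growth read once vehicle control cultures reached saturation at 30 °C; 1 = growth at the plate median or of vehicle wells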
Conditions: growth OD

Measured: normalized growth

COc1ccccc1N1CCN(CCCNc2cc(=O)n(C)c(=O)n2C)CC1
inactive: S. cerevisiae deletion strains, locus YJR043C, strain POL32, stronger effect = lower value 1.01 | S. cerevisiae deletion strains, locus YJR075W, strain HOC1, stronger effect = lower value 0.991 | S. cerevisiae deletion strains, locus YKL009W, strain mrt4, stronger effect = lower value 0.976 | S. cerevisiae deletion strains, locus YKL068W, stronger effect = lower value 0.978 | S. cerevisiae deletion strains, locus YKL085W, strain MDH1 (second series), stronger effect = lower value 0.985 | S. cerevisiae deletion strains, locus YKL085W, strain MDH1, stronger effect = lower value 0.985 | S. cerevisiae deletion strains, locus YKL160W, strain elf1, stronger effect = lower value 0.995 | S. cerevisiae deletion strains, locus YKL190W, strain CNB1, stronger effect = lower value 0.986 | S. cerevisiae deletion strains, locus YKR001C, strain vps1, stronger effect = lower value 0.982 | S. cerevisiae deletion strains, locus YKR026C, strain gcn3, stronger effect = lower value 1.02 | S. cerevisiae deletion strains, locus YKR091W, strain srl3, stronger effect = lower value 1.01 | S. cerevisiae deletion strains, locus YLL001W, strain dnm1, stronger effect = lower value 1.02 | S. cerevisiae deletion strains, locus YLL026W, stronger effect = lower value 1.01 | S. cerevisiae deletion strains, locus YLL041C, strain sdh2, stronger effect = lower value 1.01 | S. cerevisiae deletion strains, locus YLR027C, strain aat2, stronger effect = lower value 1.01 | S. cerevisiae deletion strains, locus YLR039C, strain RIC1, stronger effect = lower value 0.937 | S. cerevisiae deletion strains, locus YLR058C, strain SHM2, stronger effect = lower value 0.974 | S. cerevisiae deletion strains, locus YLR102C, strain apc9, stronger effect = lower value 0.988 | S. cerevisiae deletion strains, locus YLR221C, strain rsa3, stronger effect = lower value 1.01 | S. cerevisiae deletion strains, locus YLR258W, strain gsy2, stronger effect = lower value 1.02 | S. cerevisiae deletion strains, locus YLR262C, strain YPT6 (second series), stronger effect = lower value 1.03 | S. cerevisiae deletion strains, locus YLR262C, strain YPT6, stronger effect = lower value 0.857 | S. cerevisiae deletion strains, locus YLR268W, strain sec22, stronger effect = lower value 0.982 | S. cerevisiae deletion strains, locus YLR320W, strain mms22, stronger effect = lower value 1.02 | S. cerevisiae deletion strains, locus YLR330W, strain CHS5, stronger effect = lower value 0.982 | S. cerevisiae deletion strains, locus YLR342W, strain FKS1 (second series), stronger effect = lower value 1.03 | S. cerevisiae deletion strains, locus YLR342W, strain FKS1, stronger effect = lower value 1.01 | S. cerevisiae deletion strains, locus YLR357W, strain rsc2, stronger effect = lower value 1.03 | S. cerevisiae deletion strains, locus YLR370C, strain arc18, stronger effect = lower value 1.03 | S. cerevisiae deletion strains, locus YLR371W, strain rom2, stronger effect = lower value 1 | S. cerevisiae deletion strains, locus YLR384C, strain iki3, stronger effect = lower value 1.02 | S. cerevisiae deletion strains, locus YLR418C, strain cdc73, stronger effect = lower value 0.97 | S. cerevisiae deletion strains, locus YML016C, strain PPZ1, stronger effect = lower value 0.983 | S. cerevisiae deletion strains, locus YML032C, strain rad52, stronger effect = lower value 1.01 | S. cerevisiae deletion strains, locus YML120C, strain ndi1, stronger effect = lower value 1 | S. cerevisiae deletion strains, locus YML124C, strain tub3, stronger effect = lower value 0.997 | S. cerevisiae deletion strains, locus YMR058W, strain fet3, stronger effect = lower value 1.01 | S. cerevisiae deletion strains, locus YMR078C, strain ctf18, stronger effect = lower value 0.981 | S. cerevisiae deletion strains, locus YMR125W, strain sto1, stronger effect = lower value 1.01 | S. cerevisiae deletion strains, locus YMR129W, stronger effect = lower value 1.02 | S. cerevisiae deletion strains, locus YMR205C, strain PFK2, stronger effect = lower value 1.01 | S. cerevisiae deletion strains, locus YMR223W, strain ubp8, stronger effect = lower value 1 | S. cerevisiae deletion strains, locus YMR231W, strain pep5, stronger effect = lower value 1.02 | S. cerevisiae deletion strains, locus YMR263W, strain SAP30, stronger effect = lower value 0.975 | S. cerevisiae deletion strains, locus YMR307W, strain GAS1, stronger effect = lower value 0.969 and 1.01 | S. cerevisiae deletion strains, locus YNL067W, strain RPL9B, stronger effect = lower value 0.977 | S. cerevisiae deletion strains, locus YNL071W, strain lat1, stronger effect = lower value 1.02 | S. cerevisiae deletion strains, locus YNL128W, strain TEP1, stronger effect = lower value 0.983 and 1.01 | S. cerevisiae deletion strains, locus YNL153C, strain GIM3, stronger effect = lower value 0.977 | S. cerevisiae deletion strains, locus YNL175C, strain NOP13, stronger effect = lower value 1 | S. cerevisiae deletion strains, locus YNL197C, strain WHI3, stronger effect = lower value 1 | S. cerevisiae deletion strains, locus YNL209W, strain ssb2, stronger effect = lower value 1.01 | S. cerevisiae deletion strains, locus YNL224C, strain SQS1, stronger effect = lower value 1 | S. cerevisiae deletion strains, locus YNL233W, strain BNI4, stronger effect = lower value 0.986 | S. cerevisiae deletion strains, locus YNL248C, strain rpa49, stronger effect = lower value 1 | S. cerevisiae deletion strains, locus YNL250W, strain rad50, stronger effect = lower value 0.983 | S. cerevisiae deletion strains, locus YNL271C, strain bni1, stronger effect = lower value 0.992 | S. cerevisiae deletion strains, locus YNL298W, strain CLA4, stronger effect = lower value 0.982 | S. cerevisiae deletion strains, locus YNL307C, strain MCK1, stronger effect = lower value 1.01 | S. cerevisiae deletion strains, locus YNL322C, strain KRE1 (second series), stronger effect = lower value 1.01 | S. cerevisiae deletion strains, locus YNL322C, strain KRE1, stronger effect = lower value 0.977 and 1.02 | S. cerevisiae deletion strains, locus YNR049C, strain mso1, stronger effect = lower value 1.02 | S. cerevisiae deletion strains, locus YNR052C, strain pop2, stronger effect = lower value 0.997 | S. cerevisiae deletion strains, locus YOL006C, strain TOP1, stronger effect = lower value 0.959 | S. cerevisiae deletion strains, locus YOL012C, strain htz1 0.738 | S. cerevisiae deletion strains, locus YOL147C, strain pex11, stronger effect = lower value 0.992 | S. cerevisiae deletion strains, locus YOR001W, strain rrp6, stronger effect = lower value 1.02 | S. cerevisiae deletion strains, locus YOR061W, strain CKA2, stronger effect = lower value 0.963 | S. cerevisiae deletion strains, locus YOR069W, strain VPS5, stronger effect = lower value 0.995 | S. cerevisiae deletion strains, locus YOR070C, strain gyp1, stronger effect = lower value 1.01 | S. cerevisiae deletion strains, locus YOR080W, strain dia2, stronger effect = lower value 1.01 | S. cerevisiae deletion strains, locus YOR083W, strain WHI5 (second series), stronger effect = lower value 0.992 | S. cerevisiae deletion strains, locus YOR083W, strain WHI5, stronger effect = lower value 0.989 | S. cerevisiae deletion strains, locus YOR106W, strain vam3, stronger effect = lower value 1.01 | S. cerevisiae deletion strains, locus YOR136W, strain idh2, stronger effect = lower value 0.997 | S. cerevisiae deletion strains, locus YOR144C, strain elg1, stronger effect = lower value 0.996 | S. cerevisiae deletion strains, locus YOR184W, strain ser1, stronger effect = lower value 1 | S. cerevisiae deletion strains, locus YOR265W, strain rbl2, stronger effect = lower value 1.01 | S. cerevisiae deletion strains, locus YOR270C, strain vph1, stronger effect = lower value 1.03 | S. cerevisiae deletion strains, locus YOR290C, strain snf2, stronger effect = lower value 1 | S. cerevisiae deletion strains, locus YOR316C, strain cot1, stronger effect = lower value 0.988 | S. cerevisiae deletion strains, locus YPL051W, strain arl3, stronger effect = lower value 1.01 | S. cerevisiae deletion strains, locus YPL055C, strain LGE1, stronger effect = lower value 0.965 | S. cerevisiae deletion strains, locus YPL078C, strain atp4, stronger effect = lower value 1.03 | S. cerevisiae deletion strains, locus YPL106C, strain sse1, stronger effect = lower value 1.01 | S. cerevisiae deletion strains, locus YPL240C, strain hsp82, stronger effect = lower value 1.03 | S. cerevisiae deletion strains, locus YPL241C, strain CIN2, stronger effect = lower value 1 and 0.997 | S. cerevisiae deletion strains, locus YPR119W, strain clb2, stronger effect = lower value 0.999 | S. cerevisiae deletion strains, locus YPR141C, strain kar3, stronger effect = lower value 0.967 | S. cerevisiae deletion strains, locus YPR163C, strain tif3, stronger effect = lower value 1 | S. cerevisiae deletion strains, locus YPR167C, strain met16, stronger effect = lower value 0.984 | S. cerevisiae deletion strains, strain wtn01, stronger effect = lower value 0.991 | S. cerevisiae strains, strain wild type, stronger effect = lower value 0.997
